For orientation: inhibition means the relative decrease from the control value, in per cent.

Molecules are shown by their SMILES. The campaign covered roughly 220,000 compounds. About 2,000 (0.91%) were called active. Roughly 2% stayed inconclusive and do not appear here. No stated cut-off is given here; in the data, inconclusive means inhibition above about 80% without an active follow-up result; inactive means below that; test concentration not stated here. These entries were drawn from the full list. Results with a measured potency or affinity are listed apart.

The source of these data is PubChem BioAssay AID1626 (SRMLSC, 2009).

The assay in a line: M. tuberculosis H37Rv growth inhibitors, H37Rv strain (AID 1626).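 Further: bacteria incubated seven days before Alamar blue readout; 0% = bacteria only wells and 100% = bacteria with antibiotic wells.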 Particulars: hits give high values, concentration not given here.
Consider `COCCCNC(=O)c1ccc(N2CCOCC2)c(NS(=O)(=O)c2ccc(OC)cc2)c1`, for which the inhibition was -10.8% (inactive).
On to `Cc1ccc(SC[C@H](c2ccccc2)N2CCN(CCc3ccccc3)CCC2=O)cc1`, for which the inhibition was 0.98% (inactive).
`COC(=O)C(C(=O)OC)c1ccc(N)cc1`: the inhibition was 79.1% (inactive).
Then `N/C(=N/OC(=O)c1ccccc1Cl)c1nonc1N`, with -5.25% (inactive); and `N=C(N)CCCOc1ccccc1-c1ccccc1`, with 4.47% (inactive).
In the case of `O=C(CN1C(=O)c2ccccc2C1=O)Nc1ccc(N2CCOCC2)cc1`, the inhibition was 1.44% (inactive).
Then `O=C(NCCN1CCOCC1)c1ccc2c(c1)N(Cc1cccc(F)c1)C(=O)c1ccccc1S2`, with 2.5% (inactive).
To `Cc1cc(Cl)n2c(nc3ccccc32)c1C#N` belongs -11.2% (inactive); to `Cc1cc(Nc2c(C)n(C)n(-c3ccccc3)c2=O)n2c(nc3cc(F)c(F)cc32)c1C#N`, -5.9% (inactive).
To `COC(=O)c1[nH]c2ccc(Br)cc2c1NC(=O)C(C)N1CCN(C2CCCCC2)CC1` (stereo not drawn) belongs -3.42% (inactive); to `CC1CCc2nc3ccccc3c(C(=O)OCC(=O)NC3CCS(=O)(=O)C3)c2C1` (stereo not drawn), -5% (inactive).
As to `CN(C(=O)COC(=O)c1c2c(nc3ccccc13)/C(=C/c1cccc([N+](=O)[O-])c1)CCC2)C1CCS(=O)(=O)C1` (stereo not drawn), the inhibition was 78.5% (inactive).
Consider `Cc1nn(C)c(C(=O)Nc2ccn(Cc3ccccc3F)n2)c1[N+](=O)[O-]`, for which the inhibition is -2.14% (inactive).
Then `O=[N+]([O-])c1ccc(NCCCO)c(S(=O)(=O)N2CCOCC2)c1`, with -3.72% (inactive).
To `COc1ccc2c(c1)sc(=N)n2CC(=O)Nc1cc(C)cc(C)c1` belongs 3.49% (inactive); to `COc1ccc2c(c1)c1ccccc1n2C`, -6.03% (inactive).
Take `O=C(O)COc1ccccc1Cc1ccccc1`: the inhibition was -9.69% (inactive).
Take `O=C(COc1ccc(F)cc1)N1c2ccccc2CCc2ccccc21`: the inhibition was 6.06% (inactive).
On to `O=C(CCC1CCCN(c2ncccn2)C1)N1CCN(c2ccccn2)CC1` (stereo not drawn), for which the inhibition was 0.77% (inactive).
With `N#C/C(=C/c1ccncc1)c1nc2ccccc2s1`, the inhibition is 4.82% (inactive).
Then `N#C/C(=C\c1ccco1)c1nc2ccccc2s1`, with 4.85% (inactive); and `Cc1ccc(OCC(=O)n2nc(C)cc2C)c(C)c1`, with 10% (inactive).
Then `COc1ccc(N2C(=O)CC(N3CCC(c4nc5ccccc5[nH]4)CC3)C2=O)cc1` (stereo not drawn), with -1.11% (inactive); and `O=C(CN1C(=O)NC2(CCCCCCC2)C1=O)N1CCc2ccccc2C1`, with -9.98% (inactive); and `CSc1nsc(SCC(=O)Nc2nc3ccc(C)cc3s2)n1`, with 10.3% (inactive).
Then `CSc1nsc(SCC(=O)Nc2ccc3c(c2)OCCO3)n1`, with -14.4% (inactive).
Take `CCOc1ccc2nc(SCC(=O)NC(=O)C(C)C)sc2c1`: the inhibition is 3.81% (inactive).
To `CSc1nsc(SCC(=O)Nc2cccc(C(C)=O)c2)n1` belongs -15.7% (inactive); to `O=C(CSc1nc2ccccc2s1)Nc1ccc2c(c1)OCO2`, 76.4% (inactive); to `CSc1nsc(SCC(=O)Nc2nc3ccccc3s2)n1`, 52.1% (inactive).
To `COc1ccc2nc(NC(=O)CSc3nnnn3C3CCCCC3)sc2c1` belongs 0.53% (inactive); to `CCn1nnnc1SCC(=O)Nc1nc2ccc(OC)cc2s1`, 1.9% (inactive).
For `O=C1c2ccccc2C(Nc2ccc(S(=O)(=O)N3CCOCC3)cc2)N1Cc1ccco1` (stereo not drawn), the inhibition was -2.41% (inactive).
As for `CC(CC(=O)N1CCN(c2ccc(C(F)(F)F)cn2)CC1)n1ccnc1` (stereo not drawn), the inhibition was 1.81% (inactive).
As to `O=C(Cc1ccc(-n2c(=O)c3sccc3n(CC(=O)Nc3ccccc3F)c2=O)cc1)NCc1ccco1`, the inhibition is -10.9% (inactive).
Then `COc1ccc(C(CC(=O)N2CCCC(C)C2)c2c(OC)cc(OC)c3c(-c4ccccc4)cc(=O)oc23)cc1` (stereo not drawn), with -5.32% (inactive).
For `COc1cc(C(CCN2CCCC(C)C2)c2c(OC)cc(OC)c3c(-c4ccccc4)cc(=O)oc23)cc(OC)c1OC` (stereo not drawn), the inhibition is 71% (inactive).
Consider `COc1cc(C(CCN2CCCC2)c2c(OC)cc(OC)c3c(-c4ccccc4)cc(=O)oc23)cc(OC)c1OC` (stereo not drawn), for which the inhibition was -3.05% (inactive).
On to `COc1cc(OC)c2c(-c3ccccc3)cc(=O)oc2c1C(CC(=O)N1CCOCC1)c1ccc(N(C)C)cc1` (stereo not drawn), for which the inhibition is -7.25% (inactive).
Regarding `O=C(Cc1c(Cl)cccc1Cl)Nc1cccc(S(=O)(=O)N2CCOCC2)c1`, the inhibition is 9.23% (inactive).
With `OC(COc1ccc(-c2ccccc2)cc1)CN1CCOCC1` (stereo not drawn), the inhibition is 8.22% (inactive).
In the case of `CCOc1ccccc1NC(=O)Cn1c(=O)oc2ccccc21`, the inhibition was 6.54% (inactive).
To `Cc1nn(-c2ccccn2)c2c1C(c1ccccc1Cl)C1=C(N2)c2ccccc2C1=O` (stereo not drawn) belongs 5.6% (inactive); to `Cc1nn(-c2ccccn2)c2c1C(c1c(F)cccc1Cl)C1=C(N2)c2ccccc2C1=O` (stereo not drawn), 8.57% (inactive).
Then `Cc1cc(C)c(C#N)c(Oc2ccc(O)cc2)n1`, with 8.87% (inactive); and `CC(=O)C1C(=O)C=C(c2cccs2)CC1c1ccccc1` (stereo not drawn), with 2.98% (inactive).
With `O=C1C=C(c2cccs2)CC(c2cccs2)C1n1cnc([N+](=O)[O-])c1` (stereo not drawn), the inhibition was 8.22% (inactive).
Take `Cc1ccc(S(N)(=O)=O)c(C)c1N1CCCC1=O`: the inhibition was -3.84% (inactive).
For the compound `COc1ccc(-c2noc(CCC(=O)NCCCN3CCN(c4ccc(F)cc4)CC3)n2)cc1`, the inhibition was 8.36% (inactive).
Turning to `Cc1ccc(-c2noc(CCC(=O)NCCCN3CCN(c4ccc(F)cc4)CC3)n2)cc1`, the inhibition was -9.54% (inactive).
On to `COc1ccc(CCC(=O)Nc2ccc3c(c2)OCCO3)cc1`, for which the inhibition was -2.09% (inactive).
Take `COc1ccc(-c2noc(CCC(=O)Nc3cc(OC)ccc3OC)n2)cc1`: the inhibition was 3.07% (inactive).
With `Cc1ccc(-c2noc(CCC(=O)Nc3ccc4c(c3)OCO4)n2)cc1`, the inhibition was 67.5% (inactive).
In the case of `COc1ccc(-c2noc(CCC(=O)Nc3cccc(C)c3)n2)cc1`, the inhibition is 78.2% (inactive).
`COc1cc(OC)c(NC(=O)CCc2nc(-c3ccc(C)cc3)no2)cc1Cl`: the inhibition was -0.67% (inactive).
To `COc1ccc(-c2noc(CCC(=O)Nc3cc(Cl)c(OC)cc3OC)n2)cc1` belongs 14.3% (inactive); to `CCOc1ccc(-c2nc(N)ncc2Oc2ccc(OC)cc2)c(O)c1`, 1.63% (inactive); to `CCOc1ccc(CN2CCN(Cc3cccc4c3OCO4)CC2CCO)cc1` (stereo not drawn), 5.32% (inactive).
